# Bioassay records from PubChem.
# BoNT-F LC inh: inhibitors of Botulinum neurotoxin F light chain protease. hit rate 0.22% among 360,000. inhibition, % at 10 µM. Multiplex microsphere protease cleavage assay, flow cytometry; in the data active = inhibition above about 35%, passing the limit was not always enough; inconclusive = no clear call, values can overlap the other calls; note: plate controls were buffer without enzyme for full effect and enzyme alone for no effect
# SARS 3CLpro inh: SARS-CoV 3CLpro protease inhibition. hit rate 0.14% among 290,000. P0C6X7. inhibition, % at 6 µM. recombinant SARS-CoV 3CLpro, quenched FRET peptide cleavage. AID 1706; in the data active = inhibition above about 12%
# CCHFV vOTU inh: blocks the CCHF virus ovarian tumor domain protease | CCHFV vOTU protease, Pep-AMC fluorescence | hit rate 0.55% among 370,000 | AID 651958 | inhibition, % at 11.5 µM; in the data active = inhibition above about 30%; note: 0% = vehicle wells with enzyme and 100% = no enzyme wells
# Anthrax LF inh2: inhibitors of Bacillus anthracis lethal factor protease | P15917 | multiplex microsphere protease cleavage assay, LF | inhibition, % at 10 µM | hit rate 0.12% among 360,000 | AID 588501; note: plate controls were buffer without enzyme for full effect and enzyme alone for no effect
# BoNT A protease: inhibitors of Botulinum neurotoxin A light chain protease; multiplex microsphere protease substrate cleavage, flow cytometry; inhibition, % at 10 µM; hit rate 0.17% among 360,000; AID 588499; note: plate controls were buffer without enzyme for full effect and enzyme alone for no effect
# Autofluor counter: counter-screen for toxin protease inhibitors: compound fluorescence. compound autofluorescence counterscreen, microsphere flow cytometry; stronger effect = higher value. fluorescence intensity (test concentration not listed). hit rate 3.1% among 360,000. AID 624483; in the data active = fluorescence intensity above about 16000; inconclusive = no clear call, values can overlap the other calls
# An asterisk follows results filed as active; ? = inconclusive; / = not tested or not shown. The list is not random: actives were taken first. Their share in the collection is about 3.9%. Cut-off read from the data, not from the text of the source, unless noted: active = inhibition above about 30%; inconclusive = no clear call, values can overlap the other calls; inactive = below that.
SMILES,BoNT-F LC inh,SARS 3CLpro inh,CCHFV vOTU inh,Anthrax LF inh2,BoNT A protease,Autofluor counter
O=C1CC(C(=O)N(CC2CCCO2)C(C(=O)NC2CCCCC2)c2ccncc2)CS1 (stereo not given),15.6,3.9,-2.0,1.6,1.7,9682
CN(Cc1cc(=O)[nH]c2ccccc12)C(=O)c1ccccc1,3.5,2.0,8.8,-3.3,2.2,19977*
CCOC(=O)N1CCN(c2cc(=O)n(-c3ccc(OCC)cc3)c(=O)[nH]2)CC1,1.0,-1.4,-13.1,-0.2,1.2,22900*
CC[C@H](CCCCCCCn1ccc2ccccc21)CCC(=O)N(c1ccccc1)c1ccccc1,/,/,1.1,/,/,/
Cc1ccc(-c2nnc3c4ccccc4c(C)nn23)cc1S(=O)(=O)N1CCN(CCO)CC1,-9.4,-1.1,-27.8,-2.9,-0.5,3215
CNS(=O)(=O)c1c(C)cc(C)c(N(C)S(=O)(=O)c2ccccc2)c1C,-0.4,-5.7,3.3,-13.3,0.1,3479
CCOc1ccc(CCNC(=O)c2ccc(C)c(S(=O)(=O)N3CCOCC3)c2)cc1OCC,-2.5,/,1.5,-3.7,-0.2,2883
O=C(NCCCCNC(=O)c1ccc(Br)s1)c1ccc(Br)s1,-1.3,2.1,4.0,0.2,?,20047*
COc1ccc(Nc2ncnc3sc(-c4ccccc4)cc23)cc1,-1.6,-5.8,6.4,2.8,?,19970*
CS(=O)(=O)N(Cc1ccc(C(=O)Nc2ccccc2Sc2ccccc2)cc1)c1ccccc1,1.1,12.5*,8.2,-2.5,0.7,2435
CC(C)OC(=O)CSc1nnc(Cc2ccccc2)n1Cc1ccco1,-1.0,-1.9,-15.9,-8.6,1.8,19241*
COc1ccc(NS(=O)(=O)c2cc([N+](=O)[O-])ccc2NN=Cc2ccccc2OCC(=O)O)cc1,7.2,/,13.8,-5.0,-2.9,6856
Cc1ccc(-c2nnc3c4ccccc4c(C)nn23)cc1S(=O)(=O)N1CCN(C)CC1,1.7,-2.1,8.0,-6.2,?,20956*
CCOC(=O)C1CCCN(C(=O)c2ccc(-c3ccccc3Cl)o2)C1 (stereo not given),/,/,12.8,/,/,/
CC1CCCC(C)N1/N=C/c1ccccc1Br (stereo not given),-4.5,6.3,-5.9,3.6,-0.1,2951
COCCN1C(=O)COc2ccccc2C1C(=O)NC1CCCC1 (stereo not given),-2.0,/,8.0,-7.2,0.4,5615
CC(=O)NS(=O)(=O)c1ccc(N=c2ssc3c2-c2ccc(C)cc2NC3(C)C)cc1,7.0,4.0,5.4,0.8,0.9,2509
N#CCCN(Cc1ccccc1)C(C(=O)NC1CCCCC1)C1CC1 (stereo not given),1.3,/,-1.1,13.6,-0.4,4155
Cc1noc(C)c1CSc1nnc(C)c(=O)[nH]1,0.1,1.2,13.6,-12.6,-1.3,8919
CCOC(=O)Cn1c(S(=O)(=O)Cc2ccc(F)cc2)nc(-c2ccccc2)c1-c1ccccc1,0.2,-0.7,11.8,-1.4,?,16161*
O=C(Nc1ccsc1C(=O)NC1CCCCC1)c1ccccc1,-2.4,0.1,-2.0,-0.8,?,20407*
CC12CC(c3ccccc3O1)C(/C(N)=N/NC(=O)c1ccc(F)cc1)C(=O)N2 (stereo not given),-3.5,-1.7,9.0,0.5,-0.7,2750
CCOc1ccc(C(CCc2ccccc2)NC(=O)c2ccccc2)cc1OCC (stereo not given),5.2,5.6,-13.7,1.9,?,21649*
Cc1cc(C)n(-c2ccc(C(=O)OCC(=O)Nc3ccc(Cl)c(S(=O)(=O)N(C)C)c3)cc2)n1,-7.4,-2.8,5.4,-1.9,?,25627*
CSc1ccccc1NC(=S)Nc1ccccc1C(F)(F)F,0.6,3.5,-7.1,-1.3,0.5,19907*
SMILES,BoNT-F LC inh,SARS 3CLpro inh,CCHFV vOTU inh,Anthrax LF inh2,BoNT A protease,Autofluor counter
CC(OC(=O)c1ccc(-n2cnnn2)cc1)C(=O)N(C)c1ccccc1 (stereo not given),7.4,/,-11.8,5.7,3.6,5426
COC(=O)c1ccc2c(c1)NC(=O)C(N1CCCCC1)S2 (stereo not given),0.3,-0.9,3.0,-1.0,0.5,22781*
CCOC(=O)C1(C)CCCCCN1C(=O)c1csnn1 (stereo not given),-3.3,/,-6.3,-3.2,0.4,3742
CCc1c(O)nc(SCC(=O)Nc2nc3ccccc3s2)n(C2CCCCC2)c1=O,?,7.8,-2.5,-8.1,-7.3,4298
O=C(Nc1ccc(Cl)cc1)N1CCC(c2nc(-c3ccc(F)cc3)no2)CC1,-4.3,3.2,2.1,-2.1,-1.8,24171*
CC(C)CC(=O)c1c[nH]c(C(=O)NCc2ccc(F)cc2)c1,2.9,-4.6,8.9,-8.1,0.4,3571
CCCCn1c(N)c(N(CCC(C)C)C(=O)c2ccccc2-n2cnnn2)c(=O)[nH]c1=O,-2.1,/,-2.8,-0.8,0.1,5125
O=C(Nc1cccnc1)c1cc2c(ccc3ccccc32)o1,-2.3,-2.2,/,-5.9,0.4,23266*
COCCCNC(=O)C[C@H]1C[C@@]2(C(=O)OC)C(=C[C@H](C3CCCC3)O[C@@H]2C)N(CCC2=CCCCC2)C1=O,/,/,5.6,/,/,/
Cc1csc(NC(=O)c2nc(-c3ccccc3)n(-c3ccccc3)n2)n1,1.8,-2.5,-4.8,0.8,0.6,22922*
Cc1ccc(S(=O)(=O)NCCC(=O)NCCOc2ccccc2)cc1,-14.1,/,-8.3,-6.0,-3.0,6644
C(=N\n1cnnc1)/c1cccc(Oc2ccccc2)c1,0.4,2.2,-9.7,-1.1,1.0,22913*
CCn1nc(C)c(NC(=O)/C=C/c2cnn(C)c2)c1C,10.0,-1.6,3.9,-9.1,8.8,19664*
N#CC(c1ccc(Cl)cc1)N1CCOCC1 (stereo not given),2.6,-0.5,0.1,-0.4,-1.7,3401
CNC(=O)C1CC(=O)N(Cc2ccccc2)C(=Nc2ccc(OC)cc2)S1 (stereo not given),-4.0,0.5,-9.1,-0.6,?,23832*
COc1ccc(-n2c(COc3ccccc3)nnc2SCc2ccc(C#N)cc2)cc1,-1.8,-1.2,6.1,-6.6,-0.4,19781*
CC(=O)Nc1cccc(C(=O)NNC(=O)c2n[nH]c(=O)c3ccccc23)c1,-2.2,/,8.7,-6.8,0.3,2927
CCn1c(COc2ccccc2C)nnc1SCC(=O)Nc1ccc2c(c1)OCCO2,-2.2,-2.9,-2.6,1.5,?,20676*
COCCNC(=O)C1CCCN(c2ncccn2)C1 (stereo not given),-0.2,1.1,-1.6,-2.2,1.9,21959*
O=c1c2ccccc2n(Cc2ccccc2)n1[C@@H](Cc1ccccc1)Cn1cc(-c2ccc(-c3ccccc3)cc2)nn1,/,/,-21.5,/,/,/
CCOc1cc(N2CCOCC2)c(OCC)cc1NC(=O)C(C)C,-0.2,3.1,-4.3,-0.8,-0.7,4261
CCc1ccc(NC(=O)CN2CCCN(S(=O)(=O)c3ccc(F)cc3)CC2)cc1,2.4,1.7,-7.2,0.0,-0.2,5793
COc1ccccc1N1CCN(C(=O)C2CCC(Cn3c(=S)[nH]c4ccccc4c3=O)CC2)CC1 (stereo not given),-8.1,0.5,-2.7,2.1,-2.6,17156*
COc1ccccc1OCc1ccc(C(=O)N2N=C(C(F)F)CC2(O)C(F)F)o1 (stereo not given),-4.4,-2.4,-8.8,-1.3,-2.8,16851*
Cc1ccc(C)c(-n2c(-c3ccc4c(c3)OCO4)n[nH]c2=S)c1,1.2,-10.3,-3.5,-1.0,?,23573*
Cc1cc(C)c(C)c(OCCCCn2cnc3ccccc3c2=O)c1,-0.9,4.4,12.6,-3.2,0.1,23324*
Cn1c(=O)c2cc3ccc(Cl)cc3nc2n(C)c1=O,0.4,-2.1,-11.1,-6.5,0.9,5893
COc1ccc(-c2cc(-c3ccc(OC)cc3)nc(-c3ccc4c(c3)NC(=O)CO4)c2)cc1,-3.4,-2.0,11.2,-3.8,-2.2,23016*
CC(C)[C@H](NC(=O)C1CCCC1)C(=O)N1CCC[C@H]1C(=O)NCc1ccccc1,/,/,3.4,/,/,/
COc1cc(OC)cc(C(=O)NC(=S)NCc2ccco2)c1,-2.6,6.5,/,-5.9,?,16948*
